Measured potencies and affinities stand elsewhere. Active and inactive are the calls of the source. The rule behind the calls is not given here.
assay: Vero cell cytotoxicity, cytotoxicity control for M. tuberculosis inhibitor project, purified and synthesized samples, set 3 (AID 504684); conditions: series mostly up to 100 µM

SMILES | outcome
CCOC1OC(=O)C(Cl)=C1Nc1ccccc1C (stereo not drawn) | inactive
Cc1[nH]c(=S)[nH]c(=O)c1C | inactive
CCOC(=O)COn1c2c(c3c4no[n+]([O-])c4ccc31)CCCC2 | inactive
COc1cc(NC(=O)C/C(C)=N/NC(=O)c2ccccn2)c(OC)cc1Cl | inactive
CC(=NCc1ccc2c(c1)OCO2)C1=C(O)c2ccccc2C1=O | inactive
O=C(CSc1ccccn1)NC1CCCCC1 | inactive
CCOC(=O)COc1ccc(/C=C2\NC(=S)N(CC)C2=O)cc1 | inactive
COC(=O)C(C)Oc1ccc(-c2nccc(-c3ccccn3)n2)cc1 (stereo not drawn) | inactive
CC[N+](C)(CC)CCCCOc1ccc2c(c1)C(=O)c1cc(OCCCC[N+](C)(CC)CC)ccc1-2 | inactive
CCOC(=O)CSc1nc(C)c(C)c(=O)[nH]1 | inactive
Cc1c[nH]c(=S)[nH]c1=O | inactive
Cc1cc(=O)[nH]c(=S)[nH]1 | inactive
O=C(CSc1ncccn1)NC1CCCCC1 | inactive
O=C(CSc1nc2ccccc2c(=O)[nH]1)NC1CCCCC1 | inactive
COC(=O)C1CC(=O)N(c2ccc(OCc3ccccc3Cl)cc2)C1 (stereo not drawn) | inactive
COC(=O)C(C)Oc1ccc(Cc2ncc(C(F)(F)F)cc2Cl)cc1 (stereo not drawn) | inactive
O=C(CSc1nc(O)cc(=O)[nH]1)Nc1ccccc1 | inactive
Cc1nc(SCC(N)=O)[nH]c(=O)c1C | inactive
CCSc1nc(C)c(C)c(=O)[nH]1 | inactive
Cc1ccc(NC(=O)COC(=O)CCc2c[nH]c3ccccc23)cc1[N+](=O)[O-] | inactive
Cc1cc(=O)[nH]c(SCC(=O)Nc2ccccc2)n1 | inactive
Cc1nc(SCC(=O)NC2CCCCC2)[nH]c(=O)c1C | inactive
O=C(CSc1nccc(=O)[nH]1)Nc1ccc(N2CCOCC2)cc1 | inactive
